The list is not random: actives were taken first. Their share in the collection is about 6.9%.
Vif-A3F inh: inhibitors of Vif-A3F interaction. HeLa A3F-eYFP + Vif (tagged APOBEC3F with the HIV-1 protein that degrades it), YFP fluorescence increase. Potency, µM (highest dose often 46.1 µM), for inactives: top-dose activity, negative = active. 390,000 tested, 0.2% active; note: potency is the fitted concentration of half-maximal effect; % of control where 0% means no effect; nearly all actives have a fitted effect of over 65% in size
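Fluorescence increase (Ex 488/Em 500-530) after overnight compound treatment at 37 deg C flags inhibition of Vif-driven A3F-eYFP loss in stable HeLa A3F-eYFP/Vif cells seeded overnight beforehand.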
Vif-A3G inh: Vif-A3G binding inhibition | Q9HC16 | Potency, µM (doses to about 46.1 µM), inactives show at the top dose activity, negative = active, actives largely listed as inhibitors | AID 602310 | 410,000 tested, 0.076% active | HeLa A3G-eYFP + Vif (tagged APOBEC3G with the HIV-1 protein that degrades it), YFP fluorescence, overnight; note: potency is the fitted concentration of half-maximal effect; % is set by controls: 0 for no effect and ±100 for the full control effect; nearly all actives have a fitted effect of over 60% in size
Target sequence (Q9HC16 whole entry, looked up): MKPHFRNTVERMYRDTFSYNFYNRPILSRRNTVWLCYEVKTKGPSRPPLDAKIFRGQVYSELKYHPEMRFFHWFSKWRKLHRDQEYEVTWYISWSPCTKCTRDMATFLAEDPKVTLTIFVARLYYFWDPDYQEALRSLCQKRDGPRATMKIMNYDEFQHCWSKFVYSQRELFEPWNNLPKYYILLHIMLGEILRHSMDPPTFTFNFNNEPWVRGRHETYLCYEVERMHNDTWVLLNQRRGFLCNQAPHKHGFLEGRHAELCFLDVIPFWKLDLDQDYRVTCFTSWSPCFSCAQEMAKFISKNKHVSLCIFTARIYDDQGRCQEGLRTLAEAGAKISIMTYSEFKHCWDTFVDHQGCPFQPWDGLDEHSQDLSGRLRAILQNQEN
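HeLa cells stably expressing Vif and C-terminally eYFP-tagged A3G, seeded overnight at 37 deg C, then exposed to compound by pintool overnight at 37 deg C. Rise in yellow fluorescence (Ex 488/Em 500-530, Acumen) marks blocked Vif-driven A3G degradation.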
Giardia kill: kills Giardia lamblia | Giardia lamblia trophozoite viability | activity change, % at 7.66 µM, hits read low | 340,000 tested, 0.15% active | AID 540267; in the data active = activity change below about -80%; inconclusive = between about -30% and that limit;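 note: parasites exposed to compound for two days anaerobically before the ATP read; % is set by controls: 0 for no effect and ±100 for the full control effect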
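Luminescence from cellular ATP indicates surviving trophozoites (100 cells/well) following 48 hrs anaerobic compound treatment at 37 deg C; signal develops 15-30 min at room temperature.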
IL1B secr inh: inflammasome signaling inhibition, IL-1 beta readout | THP-1 LPS/ATP IL-1B secretion, AlphaLISA, 16 h; active compounds read low | activity change, % at 57.5 µM | 360,000 tested, 4.7% active | AID 743279; in the data active = activity change below about -50%; inconclusive = mostly about -30% to -49%; note: % is set by controls: 0 for no effect and ±100 for the full control effect
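THP-1 cells pretreated 1 hr with compounds (up to 57.5 uM final), then stimulated with LPS (250 ng/mL final) plus ATP (1.25 mM final); secreted IL-1B measured by AlphaLISA after 16 hr, decreased signal indicating inhibition.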
SW480 rereplic: DNA re-replication induction in SW480 cells; SW480 DNA re-replication, Hoechst DNA content imaging, 48 h; Potency, µM (series often up to 46.1 µM), for the others: top-dose re-replication activation, most hits filed as activators; 340,000 tested, 1.8% active; AID 624297; note: potency is the fitted concentration of half-maximal effect; % of control where 0% means no effect; nearly all actives have a fitted effect of over 55% in size
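Readout is total intensity of Hoechst-stained nuclei, excited at 405 nm and collected at 500-530 nm. Compound treatment lasted 48 hr at 37 C in 5% CO2 before staining.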
MCF10A rerep: inducers of DNA re-replication in MCF 10A breast cells. MCF 10A DNA re-replication, Hoechst nuclear intensity, 48 h. Potency, µM (highest dose often 46.1 µM), inactives show at the highest dose activity, positive = re-replication, usual class: activators. 350,000 tested, 2.9% active; note: potency is the fitted concentration of half-maximal effect; % of control where 0% means no effect; nearly all actives have a fitted effect of over 50% in size
* marks the source's active call; other numbers are inactive results; [ ] = remark or other dose. Unless noted, calls come from the whole dose curve; as a rule, active = well fitted curve in the direction sought with a large enough effect; inconclusive = small, poorly fitted or top-dose-only effect, or another doubt; inactive = no such curve, though single readings can be large; an effect the other way counts as inactive or inconclusive.

What do the screens show for `Cc1cc(C)c2nc(-c3ccccn3)cc(C(=O)NCCc3ccc(S(N)(=O)=O)cc3)c2c1`?
Vif-A3F inh: -1.0%; Vif-A3G inh: -8.6%; Giardia kill: -3.9; IL1B secr inh: 14.5; SW480 rereplic: inconclusive; MCF10A rerep: inconclusive

Results for O=C(CCl)N1CCCC1c1ccc2c(c1)OCCO2 (centres undefined) ?
Vif-A3F inh: -1.7%; Vif-A3G inh: 4.4%; Giardia kill: -2.7; IL1B secr inh: -102.5*; SW480 rereplic: inconclusive; MCF10A rerep: 18.7%

What do the screens show for `COc1ccc(C)cc1NC(=O)c1oc2ccc(S(=O)(=O)N3CCC4(CC3)OCCO4)cc2c1C`?
Vif-A3F inh: -3.6%; Vif-A3G inh: -4.7%

Results for CSc1cccc(NC(=O)Cn2c(=O)n(Cc3ccccc3)c(=O)c3sc4ccccc4c32)c1 ?
Vif-A3F inh: -19.0%; Vif-A3G inh: -1.8%

What do the screens show for `COC(=O)CC1C(=O)NC2CCCCC2N1C(=O)CCl` (centres undefined)?
Vif-A3F inh: 3.2%; Vif-A3G inh: 3.8%; Giardia kill: -7.7; IL1B secr inh: -61.9*; SW480 rereplic: 12.5%; MCF10A rerep: inconclusive

Results for Cc1ccc(CN2[C@H]3CCCC[C@@H]3OCCS2(=O)=O)cc1 ?
Vif-A3G inh: 2.0%

How did Cc1noc2ncnc(NCc3cccc(Cl)c3)c12 do in these assays?
Vif-A3F inh: 4.4%; Vif-A3G inh: 3.5%

How did O=C1C=C(c2ccc3ncccc3c2)C[C@@H](c2ccc3c(c2)OCO3)C1 do in these assays?
Vif-A3F inh: 0.2%; Vif-A3G inh: -7.6%; Giardia kill: 7.7; IL1B secr inh: 8.5; SW480 rereplic: 20.6µM*; MCF10A rerep: inconclusive

Results for CCOc1cccc(CC(=O)NCc2ccc3c(c2)CCN3C(=O)c2cccc(C)c2)c1OCC ?
Vif-A3F inh: -3.2%; Vif-A3G inh: 2.9%

Results for Nc1nc(NC(=O)c2ccc(F)cc2)ns1 ?
Vif-A3F inh: -1.5%; Vif-A3G inh: 4.4%; Giardia kill: 15.6; IL1B secr inh: -72.7*; SW480 rereplic: -8.7%; MCF10A rerep: 1.4%

What do the screens show for `CC12CC(c3ccccc3O1)N(C(=O)c1ccco1)C(=S)N2c1ccccc1` (centres undefined)?
Vif-A3F inh: -6.4%; Vif-A3G inh: -7.0%; Giardia kill: 1.9; IL1B secr inh: 34.9; SW480 rereplic: 18.0%; MCF10A rerep: 23.1µM*

Results for O=C(O)c1ccc(S(=O)(=O)N(Cc2ccccc2)Cc2ccccc2)cc1 ?
Vif-A3F inh: 5.4%; Vif-A3G inh: 1.6%; Giardia kill: -15.7; IL1B secr inh: -3.6; SW480 rereplic: -13.8%; MCF10A rerep: 1.0%

Results for COC(=O)c1ccc(N2CN=C(c3ccc(C)cc3)NC2=S)cc1 ?
Vif-A3F inh: -1.1%; Vif-A3G inh: -1.5%; Giardia kill: -5.1; IL1B secr inh: 0.0; SW480 rereplic: -1.0%; MCF10A rerep: 25.9µM*

What do the screens show for `COc1ccc(C2C(C(N)=O)=C(C)Nc3nc(SCc4ccccc4Cl)nn32)cc1OC` (centres undefined)?
Vif-A3F inh: -2.3%; Vif-A3G inh: -1.0%

Results for COc1ccc(-n2nc(C(=O)NCC(=O)Nc3cc(OC)c(OC)c(OC)c3)c3ccccc3c2=O)cc1Cl ?
Vif-A3F inh: -6.2%; Vif-A3G inh: 0.9%; Giardia kill: 2.0; IL1B secr inh: 0.0; SW480 rereplic: 5.6%; MCF10A rerep: 23.1µM*

How did COc1ccc(NC(=O)COCc2cc(-c3cccs3)on2)cc1 do in these assays?
Vif-A3F inh: 0.3%; Vif-A3G inh: 3.0%

What do the screens show for `CS(=O)(=O)N(CC(=O)NCCSc1ccccc1)c1cc(C(F)(F)F)ccc1Cl`?
Vif-A3F inh: 8.1%; Vif-A3G inh: -0.8%

What do the screens show for `CCOc1ccccc1CNC(=O)c1cc2c(=O)n(Cc3ccco3)ccc2nc1C`?
Vif-A3F inh: 3.7%; Vif-A3G inh: 0.2%

What do the screens show for `C=CCn1c(=O)c(C(=O)NCc2ccccc2Cl)c(O)c2ccccc21`?
Vif-A3F inh: 0.4%; Vif-A3G inh: 2.2%; Giardia kill: -6.0; IL1B secr inh: 0.0; SW480 rereplic: -50.2%; MCF10A rerep: 23.1µM*

Results for COc1ccccc1N1CCN(C(=O)c2sc3nc(C)nc(N4CCN(c5ccccn5)CC4)c3c2C)CC1 ?
Vif-A3F inh: 2.3%; Vif-A3G inh: -1.7%; Giardia kill: -27.5; IL1B secr inh: -73.0*; SW480 rereplic: 13.1%; MCF10A rerep: inconclusive

Results for COc1ccccc1CCn1cnc(Cc2ccccc2)c1C(C)C ?
IL1B secr inh: -51.8*

How did CCO/N=C/c1ccc(OC)c(Oc2nc(OC)cc(OC)n2)c1 do in these assays?
Vif-A3F inh: 1.4%; Vif-A3G inh: -12.7%; Giardia kill: 9.7; IL1B secr inh: 33.1; SW480 rereplic: -1.0%; MCF10A rerep: inconclusive

How did CCCN(Cc1ccccc1)C(=S)Nc1ccc(OCC)cc1 do in these assays?
Vif-A3F inh: 4.8%; Vif-A3G inh: 0.3%; Giardia kill: -2.1; IL1B secr inh: -58.5*; SW480 rereplic: 0.9%; MCF10A rerep: 6.4%

What do the screens show for `Cc1ccc(N2C(=O)C3C4C=CC(CNC(=S)N5CCN(c6cccc(C)c6)C(C)C5)(O4)C3C2=O)cc1` (centres undefined)?
Vif-A3F inh: -3.4%; Vif-A3G inh: -0.3%; Giardia kill: 15.3; IL1B secr inh: 27.0; SW480 rereplic: 10.3µM*; MCF10A rerep: 20.6µM*

How did CCC(=O)OCCNc1cc(Sc2nccn2C)c2nonc2c1[N+](=O)[O-] do in these assays?
Vif-A3F inh: 8.4%; Vif-A3G inh: -21.0%; Giardia kill: 5.9; IL1B secr inh: -67.5*; MCF10A rerep: inconclusive

How did CCOc1ccc2nc(NC(=O)c3cnccn3)sc2c1 do in these assays?
Vif-A3F inh: 1.4%; Vif-A3G inh: 4.5%; Giardia kill: inconclusive; IL1B secr inh: -16.0; SW480 rereplic: 0.6%; MCF10A rerep: -4.6%

How did N/C(=N\OC(=O)c1ccc2ccccc2c1)c1ccccn1 do in these assays?
Vif-A3F inh: -12.7%; Vif-A3G inh: -5.8%; Giardia kill: -21.5; IL1B secr inh: -24.6; SW480 rereplic: inconclusive; MCF10A rerep: 2.0%

What do the screens show for `Fc1ccc(CNC2CCN(Cc3ccccc3)CC2)cc1`?
Vif-A3F inh: 10.4%; Vif-A3G inh: 3.4%; Giardia kill: 0.9; IL1B secr inh: -17.9; SW480 rereplic: -6.9%; MCF10A rerep: -7.1%

High-throughput results deposited in PubChem BioAssay by National Center for Advancing Translational Sciences (NCATS).
